Data taken from PubChem BioAssay (Tox21).
Results filed as inconclusive are left out. Calls of active or inactive are those of the source. Unless noted, calls come from the whole dose curve.

Experiments:
[1] = Nuclear factor erythroid 2-related factor 2/antioxidant responsive element (Nrf2/ARE) small molecule agonists: qHTS cell viability counter screen in human keratinocytes (AID 1919968; active = well fitted cell-killing curve with a large enough effect in the repeat runs; note: nearly all actives have a fitted effect of over 55% in size)
Summary of the method: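 Fluorescence read-out from CellTiter-Fluor after 1 h at 37 C. Wells held HaCaT-derived ARE-luciferase reporter cells (1,500/well) treated 23 h with DMSO-dissolved compounds. Run in the same wells as the luciferase agonist read.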

[2] = Nuclear factor erythroid 2-related factor 2/antioxidant responsive element (Nrf2/ARE) small molecule agonists: luciferase reporter gene qHTS assay in human keratinocytes (AID 1919969); note: nearly all actives have a fitted effect of over 35% in size
[3] = biological target: Gonadotropin-releasing hormone receptor (Homo sapiens) (UniProt P30968); assay: Human gonadotropin-releasing hormone receptor (GnRHR) small molecule agonists, calcium flux assay in GnRHR-HEK293 cells (AID 1920063); note: nearly all actives have a fitted effect of over 35% in size
Summary of the method: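 Calcium-dye fluorescence, Ex/Em=480/540, recorded every 1 sec over 3 min after compound addition to GnRHR-HEK293 cells. Cells had been seeded 18 hours earlier and dye-loaded for 1 hour at 37 C. Fifteen concentrations, triplicates.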

[4] = G protein-coupled receptor (GPCR) small molecule agonists, calcium flux assay: HEK293 wild type cell line counter screen (AID 1920065)
Summary of the method: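 Agonist mode; 18 h seeding at 37 C, 1 h dye load at 37 C; compounds pinned from DMSO, ATP as positive control; kinetic fluorescence 480/540 nm, 3 min, 1 s reads; 15 concentrations, triplicate.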

[5] = p53 small molecule agonists, cell-based qHTS assay with human liver microsomes (AID 1963577)
Summary of the method: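 p53RE-bla reporter cells were pre-incubated 5 h at 37 C, then treated with compounds plus human liver microsomes (0.5 mg/mL final) and NADPH (0.5 mg/mL final) for 16 h at 37 C. Beta-lactamase activity was read by LiveBLAzer fluorescence after 2 h at room temperature.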

[6] = p53 small molecule agonists, cell-based qHTS assay with rat liver microsomes (AID 1963578)
Summary of the method: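 p53RE-bla cells were exposed to compounds together with rat liver microsomes (0.5 mg/mL final) and NADPH (0.5 mg/mL final) for 16 h at 37 C, then read by LiveBLAzer beta-lactamase fluorescence after 2 h at room temperature.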

[7] = p53 small molecule agonists, cell-based qHTS assay with human liver microsomes: qHTS cell viability counter screen (AID 1963579); note: nearly all actives have a fitted effect of over 45% in size
Summary of the method: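 p53RE-bla cells (4,000/well) were pre-incubated 5 h at 37 C, then given compounds in DMSO plus human liver microsomes (0.5 mg/mL final) and NADPH (0.5 mg/mL final) for 16 h at 37 C. Viability was read by CellTiter-Glo luminescence.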

[8] = p53 small molecule agonists, cell-based qHTS assay with rat liver microsomes: qHTS cell viability counter screen (AID 1963580); note: nearly all actives have a fitted effect of over 45% in size
Summary of the method: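 Luminescent ATP readout (CellTiter-Glo, 30 min at room temperature) reports viability of p53RE-bla HCT-116 cells after 16 h at 37 C with test compounds under metabolic activation by rat liver microsomes and NADPH at 0.5 mg/mL final each.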

[9] = p53 small molecule agonists, cell-based qHTS assay: qHTS cell viability counter screen (AID 1963581); note: nearly all actives have a fitted effect of over 45% in size
Summary of the method: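 Cytotoxicity read-out: ATP-based luminescence (CellTiter-Glo, 30 min RT) measured in the same wells as the p53 reporter assay, HCT-116 p53RE-bla cells, 16 h compound exposure at 37 C.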

[10] = p53 small molecule agonists, cell-based qHTS assay (AID 1963582; active = well fitted activation curve with a large enough effect in the signal ratio in the repeat runs, not every such curve was filed as active; the % refers to the signal ratio)
Summary of the method: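 Fluorescence intensity read-out of a beta-lactamase reporter under a p53 response element. Cells were exposed to DMSO-dissolved compounds for 16 h at 37 C, then developed with FRET substrate for 2 h at RT.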

[11] = biological target: Muscarinic acetylcholine receptor M1 (Homo sapiens) (UniProt P11229); assay: Cholinergic receptor muscarinic 1 (CHRM1) small molecule antagonists, cell-based qHTS assay (AID 1963588); note: nearly all actives have a fitted effect of over 40% in size
Summary of the method: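 Compounds were tested at 15 concentrations in three independent runs. Dye-loaded CHRM1-CHO cells were exposed 5 min at room temperature before stimulation by acetylcholine added at 50nM. Intracellular calcium was read kinetically on FDSS for 3 min.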

[12] = biological target: Muscarinic acetylcholine receptor M1 (Homo sapiens) (UniProt P11229); assay: Cholinergic receptor muscarinic 1 (CHRM1) small molecule agonists, cell-based qHTS assay (AID 1963589); note: nearly all actives have a fitted effect of over 35% in size
Summary of the method: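 Calcium flux read-out: kinetic fluorescence at 1 sec intervals after pin-tool compound addition to dye-loaded CHRM1-CHO cells (human M1). Agonist mode; 15 concentrations tested in triplicate independent runs.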

[13] = cAMP Responsive Elements (CRE) small molecule agonists, cell-based qHTS assay (AID 1963590)
Summary of the method: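 Beta-lactamase reporter readout: LiveBLAzer B/G FRET substrate, 2 h at room temperature, added after 3 h compound treatment of CRE-bla HEK 293T cells at 37 C/5% CO2.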

[14] = cAMP Responsive Elements (CRE) small molecule antagonists, cell-based qHTS assay (AID 1963591; active = well fitted inhibition curve with a large enough effect in the signal ratio in the repeat runs, not every such curve was filed as active; the % refers to the signal ratio)
Summary of the method: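 HEK293T CRE-bla; 18 h preincubation; compound pin-transfer; NKH477 0.25 uM final, 3 h, 37 C; LiveBLAzer FRET substrate 2 h RT.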

[15] = biological target: Beta-2 adrenergic receptor (Homo sapiens) (UniProt P07550); assay: Adrenergic beta2 receptor (ADRB2) small molecule antagonists, cell-based qHTS assay (AID 1963592); note: series mostly up to about 92 µM; nearly all actives have a fitted effect of over 50% in size
Summary of the method: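 Assay format: CHO-ADRB2 cells, 18-20hr seeding at 37C/5% CO2, then compound plus 1nM isoproterenol agonist mix for 0.5hr RT. Homogeneous time-resolved fluorescence cAMP detection after 1hr, expressed as 665/615 nm ratio.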

[16] = biological target: Beta-2 adrenergic receptor (Homo sapiens) (UniProt P07550); assay: Adrenergic beta2 receptor (ADRB2) small molecule agonists, cell-based qHTS assay (AID 1963593);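 note: CHO cells stably overexpressing human ADRB2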
Summary of the method: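 CHO cells stably over-expressing ADRB2 were plated overnight at 37C, then dosed with compounds plus a stimulation mix containing 100uM IBMX and 25uM Ro-20-1724 for 0.5hr at room temperature. cAMP was measured by HTRF competition, 1hr.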

[17] = biological target: D(2) dopamine receptor (Homo sapiens) (UniProt P14416); assay: Dopamine D2 receptor (DRD2) small molecule agonists, cell-based qHTS assay (AID 1963594); note: nearly all actives have a fitted effect of over 35% in size
Summary of the method: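 HEK293 cells stably expressing DRD2 were cultured 24 h at 37 C, then given Ro20-1724 (0.1 mM final) and compounds for 10 min at room temperature. NKH477 (200nM) was then added for 30 min. cAMP was read by HTRF.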

[18] = biological target: D(2) dopamine receptor (Homo sapiens) (UniProt P14416); assay: Dopamine D2 receptor (DRD2) small molecule antagonists, cell-based qHTS assay (AID 1963595; active = well fitted inhibition curve with a large enough effect in the signal ratio in the repeat runs, with a control signal flat; the % refers to the signal ratio)
Summary of the method: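 Antagonism was scored as restored cAMP in HEK293-DRD2 cells. These cells were stimulated with 200 nM NKH477 and 12 nM quinpirole for 30 min at room temperature, in the presence of 0.1 mM Ro20-1724.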

[19] = biological target: 5-hydroxytryptamine receptor 2A (Homo sapiens) (UniProt P28223); assay: 5-hydroxytryptamine receptor 2A (HTR2A) small molecule antagonists, cell-based qHTS assay (AID 1963586); note: nearly all actives have a fitted effect of over 45% in size
Summary of the method: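 CHO cells stably expressing human HTR2A were plated for 18 h at 37 C, then loaded with calcium dye for 1 h. Compounds were preincubated 5 min at room temperature before DOI (4 nM solution) was added. Kinetic fluorescence was read for 3 min.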

[20] = biological target: 5-hydroxytryptamine receptor 2A (Homo sapiens) (UniProt P28223); assay: 5-hydroxytryptamine receptor 2A (HTR2A) small molecule agonists, cell-based qHTS assay (AID 1963587); note: nearly all actives have a fitted effect of over 30% in size
Summary of the method: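 HTR2A-CHO cells, plated 18 h at 37 C/5% CO2, dye-loaded 1 h at 37 C; compounds in DMSO added by pin tool (agonist mode). Intracellular calcium flux read as kinetic fluorescence on FDSS over 2 min at 1 s intervals.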

Measured: Potency

Sequence of Beta-2 adrenergic receptor (Homo sapiens) (P07550 whole entry, looked up): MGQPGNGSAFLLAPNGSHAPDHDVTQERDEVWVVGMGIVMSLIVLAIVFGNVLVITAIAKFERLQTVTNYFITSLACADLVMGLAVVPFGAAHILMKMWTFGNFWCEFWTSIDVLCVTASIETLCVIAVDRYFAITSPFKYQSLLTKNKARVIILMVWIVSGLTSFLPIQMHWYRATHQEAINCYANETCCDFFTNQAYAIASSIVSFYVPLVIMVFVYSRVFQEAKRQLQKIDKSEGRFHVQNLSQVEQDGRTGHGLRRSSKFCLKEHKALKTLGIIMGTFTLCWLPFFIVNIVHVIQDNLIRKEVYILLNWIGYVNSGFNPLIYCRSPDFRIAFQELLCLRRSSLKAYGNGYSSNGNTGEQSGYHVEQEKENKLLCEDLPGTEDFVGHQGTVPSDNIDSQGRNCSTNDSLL
Sequence of D(2) dopamine receptor (Homo sapiens) (P14416 whole entry, looked up): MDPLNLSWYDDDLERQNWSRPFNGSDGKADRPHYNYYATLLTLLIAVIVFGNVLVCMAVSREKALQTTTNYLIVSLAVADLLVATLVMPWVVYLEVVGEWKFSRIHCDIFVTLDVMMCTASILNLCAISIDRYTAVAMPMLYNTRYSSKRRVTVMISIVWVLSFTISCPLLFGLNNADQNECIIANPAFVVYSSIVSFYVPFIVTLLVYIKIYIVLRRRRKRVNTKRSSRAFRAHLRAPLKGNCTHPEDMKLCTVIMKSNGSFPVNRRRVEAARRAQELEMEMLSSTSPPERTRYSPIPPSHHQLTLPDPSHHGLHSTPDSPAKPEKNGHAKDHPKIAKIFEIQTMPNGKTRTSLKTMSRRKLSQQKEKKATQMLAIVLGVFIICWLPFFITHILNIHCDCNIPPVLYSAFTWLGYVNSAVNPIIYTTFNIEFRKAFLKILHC
Sequence of 5-hydroxytryptamine receptor 2A (Homo sapiens) (P28223 whole entry, looked up): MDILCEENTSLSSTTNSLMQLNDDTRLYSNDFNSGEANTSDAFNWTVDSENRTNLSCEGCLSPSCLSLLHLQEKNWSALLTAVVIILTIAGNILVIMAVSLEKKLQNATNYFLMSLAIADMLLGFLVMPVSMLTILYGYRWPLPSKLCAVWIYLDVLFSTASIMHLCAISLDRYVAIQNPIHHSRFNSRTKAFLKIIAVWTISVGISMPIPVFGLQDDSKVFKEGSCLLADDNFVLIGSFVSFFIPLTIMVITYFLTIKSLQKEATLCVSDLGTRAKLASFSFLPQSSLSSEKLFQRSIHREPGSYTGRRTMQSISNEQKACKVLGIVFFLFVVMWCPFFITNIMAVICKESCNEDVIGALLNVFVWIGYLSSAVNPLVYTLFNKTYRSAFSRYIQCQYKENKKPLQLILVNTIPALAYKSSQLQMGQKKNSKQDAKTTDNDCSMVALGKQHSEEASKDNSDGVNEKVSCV
Sequence of Muscarinic acetylcholine receptor M1 (Homo sapiens) (P11229 whole entry, looked up): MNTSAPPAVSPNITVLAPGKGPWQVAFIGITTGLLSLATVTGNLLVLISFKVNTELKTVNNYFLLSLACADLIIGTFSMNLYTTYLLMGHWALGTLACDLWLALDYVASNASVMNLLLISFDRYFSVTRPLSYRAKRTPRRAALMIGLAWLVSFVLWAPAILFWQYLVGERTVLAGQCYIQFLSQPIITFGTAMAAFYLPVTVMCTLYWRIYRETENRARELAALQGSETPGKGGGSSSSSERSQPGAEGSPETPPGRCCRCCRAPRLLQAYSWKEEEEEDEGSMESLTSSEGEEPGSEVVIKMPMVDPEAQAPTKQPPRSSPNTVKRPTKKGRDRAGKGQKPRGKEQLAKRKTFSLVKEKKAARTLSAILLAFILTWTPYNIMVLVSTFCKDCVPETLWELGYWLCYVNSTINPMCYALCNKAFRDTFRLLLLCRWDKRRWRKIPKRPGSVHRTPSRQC
Sequence of Gonadotropin-releasing hormone receptor (Homo sapiens) (P30968 whole entry, looked up): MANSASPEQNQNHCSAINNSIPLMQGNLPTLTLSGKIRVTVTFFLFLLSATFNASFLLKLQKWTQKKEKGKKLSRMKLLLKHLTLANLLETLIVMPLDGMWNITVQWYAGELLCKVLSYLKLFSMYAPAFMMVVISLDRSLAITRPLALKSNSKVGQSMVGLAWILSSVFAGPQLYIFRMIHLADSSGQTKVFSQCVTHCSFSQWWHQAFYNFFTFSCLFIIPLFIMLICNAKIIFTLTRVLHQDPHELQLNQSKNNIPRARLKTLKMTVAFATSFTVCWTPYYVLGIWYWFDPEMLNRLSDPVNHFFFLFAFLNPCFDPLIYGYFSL

CN(C)CCCSc1ccccc1NC(=O)/C=C/c1ccccc1
inactive: [1] | [2] | [3] | [4] | [5] | [6] | [7] | [8] | [9] | [10] | [11] | [12] | [13] | [14] | [15] | [16] | [17]

C[C@@H]1C[C@H]2[C@@H]3CCC4=CC(=O)C=C[C@]4(C)[C@@]3(F)[C@@H](O)C[C@]2(C)[C@@]1(O)C(=O)COP(=O)(O)O
inactive: [1] | [2] | [3] | [4] | [5] | [6] | [7] | [8] | [9] | [10] | [13] | [14] | [15] | [16] | [17] | [18]

CCN(O)CC
inactive: [1] | [2] | [3] | [4] | [5] | [6] | [7] | [8] | [9] | [10] | [11] | [12] | [13] | [15] | [16] | [17]

CCCC(C)C
inactive: [1] | [2] | [3] | [4] | [5] | [6] | [7] | [8] | [9] | [19] | [20] | [11] | [12] | [13] | [14] | [15] | [17] | [18]

CCCCCCCCCCCc1ccccc1
inactive: [1] | [2] | [3] | [4] | [5] | [6] | [7] | [9] | [10] | [20] | [11] | [12] | [13] | [14] | [15] | [16] | [17]

COc1ccc2nc(SCc3ncc(C)c(OC)c3C)[nH]c2c1
inactive: [1] | [2] | [3] | [5] | [7] | [8] | [9] | [10] | [19] | [20] | [11] | [15] | [17] | [18]

O=c1c(O)c(-c2ccc(O)cc2O)oc2cc(O)cc(O)c12
inactive: [1] | [2] | [3] | [4] | [5] | [6] | [8] | [10] | [19] | [20] | [11] | [12] | [15] | [16]

COc1cc(NS(=O)(=O)c2ccc(N)cc2)nc(OC)n1
inactive: [1] | [2] | [3] | [4] | [5] | [6] | [9] | [13] | [15] | [18]
